Compounds with a hit are over-represented: about 6.4% of the library has one in this group of screens.
RORg inh: qHTS for inhibitors of ROR gamma transcriptional activity. Drosophila S2 Gal4-RORgamma UAS-luciferase reporter, 20 h. Nuclear receptor ROR-gamma (Mus musculus), P51450. 310,000 tested, 5.4% active. Potency, µM (titrated, usually from 53.6 µM), without a hit: top-dose activity change, negative = inhibition, hits mostly inhibitors. AID 2551, 2010; further: nearly all actives have a fitted effect of over 60% in size
Target sequence (P51450 whole entry, looked up, the tested form may be a part): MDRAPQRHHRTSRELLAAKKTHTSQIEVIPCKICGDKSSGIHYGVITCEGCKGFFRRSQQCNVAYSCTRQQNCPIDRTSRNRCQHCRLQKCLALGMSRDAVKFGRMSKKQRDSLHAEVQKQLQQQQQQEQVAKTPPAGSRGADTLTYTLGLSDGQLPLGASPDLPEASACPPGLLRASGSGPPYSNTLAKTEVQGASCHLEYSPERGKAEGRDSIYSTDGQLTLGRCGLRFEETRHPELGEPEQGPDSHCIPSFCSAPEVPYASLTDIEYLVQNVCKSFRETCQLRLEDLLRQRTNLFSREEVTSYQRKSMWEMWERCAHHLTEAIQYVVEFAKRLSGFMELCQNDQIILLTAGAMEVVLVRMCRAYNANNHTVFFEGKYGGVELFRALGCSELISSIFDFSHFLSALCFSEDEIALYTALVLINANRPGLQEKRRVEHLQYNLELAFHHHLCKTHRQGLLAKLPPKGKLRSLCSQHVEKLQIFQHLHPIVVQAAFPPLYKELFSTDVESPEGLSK
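Stable Schneider cell line, Gal4 DNA-binding domain fused to ROR gamma, UAS-luciferase. Cmpd 1 hr RT → CuSO4 700 uM final → 20 hr RT → luciferase reagent 10 min → luminescence.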
Gal4-VP16 FLuc: VP16 counterscreen qHTS for inhibitors of ROR gamma transcriptional activity | Drosophila S2 Gal4-VP16 UAS-luciferase, luminescence, 20 h | Potency, µM (series often up to 53.6 µM), for the others: at the top dose activity, negative = inhibition, hits mostly inhibitors | 310,000 tested, 3.5% active;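 further: Gal4-VP16 expression switched on by copper sulfate through the metallothionein promoter; nearly all actives have a fitted effect of over 50% in size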
Luc counter: Counterscreen for Luciferase (Kinase-Glo TM) Inhibition; Kinase-Glo luciferase, ATP luminescence, 8 min; Luciferin 4-monooxygenase (Photuris pensylvanica), Q27757; AID 1379, 2008; Potency, µM (highest dose often 38.3 µM), for the others: at the top dose activity change, negative = inhibition, hits mostly inhibitors; 200,000 tested, 0.28% active; further: nearly all actives have a fitted effect of over 60% in size
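Light output from Kinase-Glo luciferase with luciferin and 10 uM ATP in 50 mM imidazole pH 7.2, KCl, MgCl2, Tween 20, BSA; compound pin-delivered, 8-min ambient incubation, then luminescence read.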
* hit, by the source's call; ? = inconclusive; . = not tested or not shown; [ ] = dose if it differs, or a comment. The call rests on the fitted dose curve; in most records, active means well fitted curve in the direction sought with a large enough effect; inconclusive means small, poorly fitted or top-dose-only effect, or another doubt; inactive means no such curve, though single readings can be large; an effect the other way counts as inactive or inconclusive. On the % scale 0 is the no-effect control and ±100 the full control effect; potency means the concentration at half of the fitted maximal effect.

SMILES | RORg inh | Gal4-VP16 FLuc | Luc counter
CNC(=S)N/N=C/c1c(C)cccc1Cl | 2.24µM* | 3.98µM* | .
COc1ccc(Br)cc1CN(C)CC(=O)Nc1c(Cl)cccc1Cl | 15.9% | -6.4% | 0.2%
Cc1cc(NCCN2CCOCC2)n2nc(C)c(-c3ccccc3)c2n1 | 8.91µM* | 10µM* | -0.4%
CC(=O)NC(CC(=O)O)c1ccccc1 (stereo unspecified) | -4.9% | -1.8% | .
CCOc1cccc(NC(=O)C2CC(=O)NC(=Nc3ccccc3)S2)c1 (stereo unspecified) | ? | 16.1% | 3.6%
Fc1ccc(-c2ccnc(=S)[nH]2)cc1 | 3.55µM* | 2.82µM* | 4.1%
COc1ccc(N=c2scc(-c3ccc(S(=O)(=O)N4CCOCC4)cc3)n2CCCO)cc1 | ? | 5.62µM* | 3.1%
CCOc1cc(C(=S)N2CCOCC2)ccc1OS(=O)(=O)c1ccc(C)cc1 | 7.7% | 17.3% | .
c1ccn2cc(C34CC5CC(CC(C5)C3)C4)nc2c1 | 5.62µM* | 22.4µM* | -0.3%
Cc1ccc(C(=O)NC2CC3CCCC(C2)N3C(=S)NCc2ccco2)cc1 (stereo unspecified) | ? | -6.1% | -1.9%
O=C(NC(=S)NCC1CCCO1)c1ccc(Br)o1 (stereo unspecified) | ? | -20.8% | -0.1%
CCn1c(SCC(=O)N/N=C(\C)c2ccncc2)nnc1-c1ccccc1 | -7.6% | -8.4% | 0.3%
Cn1c(-c2ccc(C(C)(C)C)cc2)n[nH]c1=S | 3.16µM* | 5.62µM* | -7.9%
Cc1ccc2nc(SCC(=O)Nc3cc(C)on3)c(C)cc2c1 | -31.7% | -8.7% | .
COc1cccc(/C=N/n2c(=S)n(C)c3ccccc32)c1OC | ? | -29.0% | -1.4%
CN(C)c1ccc(/C=N/n2c(-c3cccnc3)n[nH]c2=S)cc1 | -33.6% | 1.7% | -0.8%
CC(C)(C)n1ncc2c(=O)n(CC(=O)NCc3ccccc3)cnc21 | 10µM* | ? | 0.3%
O=C(NC1CCCCC1)C(Cc1ccccc1)NS(=O)(=O)c1cccs1 (stereo unspecified) | -9.5% | 3.5% | -0.9%
O=C(CCC1CCCCC1)NCCN1C2=NC[C@@H](Cc3ccccc3)N2C[C@H]1Cc1ccc(O)cc1 | 10µM* | 8.91µM* | .
O=C(CN(c1ccc(Cl)cc1)S(=O)(=O)c1ccc(Cl)c([N+](=O)[O-])c1)NCCc1ccccc1 | -0.7% | -7.6% | 0.2%
O=c1oc2ccccc2c2c1C1O[C@](c3ccsc3)(Cc3ccccc31)O2 | -0.8%[10 µM] | -4.8%[10 µM] | .
Cc1cc(N2CCCC2)nc2ccc(NC(=S)NC(C)C)cc12 | -36.9% | -3.0% | 1.8%
CC1=NN(C(=O)c2ccc(Cn3nc(C)c(Br)c3C)cc2)C(O)(C(F)(F)F)C1 (stereo unspecified) | ? | 12.6µM* | 7.3%
Cc1cc(C)cc(C(=O)NC(CC(N)=O)c2ccc(N3CCCCCC3)c([N+](=O)[O-])c2)c1 (stereo unspecified) | 0.2% | -3.0% | .
CCCC(=O)c1cc(O)c(O)cc1O | -25.0% | 5.8% | .
SMILES | RORg inh | Gal4-VP16 FLuc | Luc counter
COc1cc(C(C(=O)NC2CCCC2)N(C(=O)Cc2cccs2)C2CC2)cc(OC)c1OC (stereo unspecified) | 13.3% | -7.6% | -0.9%
CSc1sc(-c2ccnc(=S)[nH]2)c(-c2ccccc2)c1C#N | -25.5% | 7.0% | .
COc1ccc2[nH]c(C)c(CCNC(=S)Nc3ccccc3OC)c2c1 | 10µM* | -1.1% | 0.7%
O=C(NNC(=O)c1ccccc1F)C1=NN(c2ccccc2)C(=O)CC1 | -31.0% | 1.2% | .
O=C(CN(Cc1ccccc1)S(=O)(=O)c1ccc(F)cc1)NCc1cccnc1 | 3.3% | -1.7% | .
CCN=c1scc(C)n1/N=C/c1cc(Br)c(O)c(OC)c1 | 2.2% | -15.1%[10 µM] | -1.8%
CCN(CC)c1ccc(/C=N/NC(=O)OC)c(O)c1 | ? | ? | -4.2%
CNC1=C(Br)C(=O)c2ccncc2C1=O | 2.24µM* | 5.62µM* | -9.1%
COc1ccc(-n2cnnc2SCC(=O)Nc2ccccc2F)cc1 | -6.7% | 1.0% | .
O=S(=O)(c1ccc(-c2ccccc2)cc1)N1CCOCC1 | 12.0% | -6.6% | 11.9%
CN(C(=O)Cc1c(C(=O)O)n(C)c2ccccc12)c1cccc(C(F)(F)F)c1 | 4.6% | 2.1% | .
CN(C)CCN(Cc1cc2cc3c(cc2nc1Cl)OCO3)C(=O)c1ccco1 | -16.9% | -1.3% | .
C=CCNC(=S)Nc1ccc(OC(F)F)c(Cl)c1 | ? | ? | 0.7%
